Records with an inconclusive call do not appear. Entries that show only a call come without a potency. The source made the active and inactive calls. Unless noted, calls follow the shape of the full dose curve.
How the values were obtained:
[1] = Nuclear factor erythroid 2-related factor 2/antioxidant responsive element (Nrf2/ARE) small molecule agonists: qHTS cell viability counter screen in human keratinocytes (AID 1919968; active = well fitted curve in the direction sought with a large enough effect in the repeat runs; an effect the other way counts as inactive or inconclusive; also: nearly all actives have a fitted effect of over 55% in size; also: potency is read from the fitted curve at half-maximal effect)
In short: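 CellTiter-Fluor fluorescence, read 1 h after reagent, gave viability in the same wells as the ARE-luciferase assay. KeratinoSens cells (1,500/well) had 23 h compound exposure at 37 C/5% CO2 following 5 h plating.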

[2] = Nuclear factor erythroid 2-related factor 2/antioxidant responsive element (Nrf2/ARE) small molecule agonists: luciferase reporter gene qHTS assay in human keratinocytes (AID 1919969); also: nearly all actives have a fitted effect of over 35% in size; also: potency is read from the fitted curve at half-maximal effect
[3] = target: Gonadotropin-releasing hormone receptor (Homo sapiens) (UniProt P30968); test: Human gonadotropin-releasing hormone receptor (GnRHR) small molecule agonists, calcium flux assay in GnRHR-HEK293 cells (AID 1920063); also: nearly all actives have a fitted effect of over 35% in size; also: potency is read from the fitted curve at half-maximal effect
In short: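 Agonist mode: compounds at 15 concentrations, in triplicate, went onto calcium dye-loaded GnRHR-HEK293 cells. Intracellular calcium was then followed as 480/540 nm fluorescence at 1 s intervals over 3 min.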

[4] = target: KiSS-1 receptor (Homo sapiens) (UniProt Q969F8); test: Human kisspeptin (KISS1R) small molecule agonists, calcium flux assay in KISS1R-HEK293 cells (AID 1920064; active = well fitted curve in the direction sought with a large enough effect in the repeat runs; an effect the other way counts as inactive or inconclusive)
In short: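 Agonist mode: intracellular calcium rise tracked at 1 s intervals over 3 min (480/540 nm) immediately after compound addition to dye-loaded KISS1R-HEK293 stable cells. Each compound tested at 15 concentrations in triplicate.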

[5] = G protein-coupled receptor (GPCR) small molecule agonists, calcium flux assay: HEK293 wild type cell line counter screen (AID 1920065)
In short: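 Calcium flux counter screen: compound added in agonist mode at 15 concentrations in triplicate to dye-loaded parental HEK293 cells. Fluorescence (480/540) read kinetically for 3 min; ATP served as positive control.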

[6] = p53 small molecule agonists, cell-based qHTS assay with rat liver microsomes (AID 1963578)
In short: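 Cells carrying a p53 response element–beta-lactamase reporter were plated and rested 5 h, then dosed with compound in DMSO plus rat liver microsomes and NADPH, each at 0.5 mg/mL final. After 16 h at 37 C, LiveBLAzer substrate was added for 2 h.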

[7] = p53 small molecule agonists, cell-based qHTS assay with human liver microsomes: qHTS cell viability counter screen (AID 1963579); also: nearly all actives have a fitted effect of over 45% in size
In short: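 Cytotoxicity counter screen: p53RE-bla, 4,000 cells/well; 5 h settle, 37 C/5% CO2; cpd + HLM 0.5 mg/mL + NADPH 0.5 mg/mL (final); 16 h, 37 C; CellTiter-Glo, 30 min RT, luminescence.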

[8] = p53 small molecule agonists, cell-based qHTS assay with rat liver microsomes: qHTS cell viability counter screen (AID 1963580); also: nearly all actives have a fitted effect of over 45% in size
In short: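 Cytotoxicity counter screen: intracellular ATP read by CellTiter-Glo luminescence in the p53 reporter wells. HCT-116 p53RE-bla cells were treated for 16 h at 37 C alongside rat liver microsomes and NADPH, each 0.5 mg/mL final.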

[9] = p53 small molecule agonists, cell-based qHTS assay: qHTS cell viability counter screen (AID 1963581); also: nearly all actives have a fitted effect of over 45% in size
In short: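 Counter screen read by CellTiter-Glo luminescence (ATP content, 30 min at room temperature), run in the same wells as the beta-lactamase reporter read. HCT-116 p53RE-bla cells saw compounds for 16 h at 37 C.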

[10] = p53 small molecule agonists, cell-based qHTS assay (AID 1963582; active = well fitted activation curve with a large enough effect in the signal ratio in the repeat runs, not every such curve was filed as active; the % refers to the signal ratio)
In short: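 Read-out is beta-lactamase FRET fluorescence after 2 h at room temperature with LiveBLAzer B/G substrate. p53 response element-bla cells were treated 16 h at 37 C with compounds in DMSO, added 5 h after seeding.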

[11] = cAMP Responsive Elements (CRE) small molecule agonists, cell-based qHTS assay (AID 1963590)
In short: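 Agonist mode: compound added to CRE-bla HEK 293T cells (2,000/well, 18 h after plating) for 3 h at 37 C/5% CO2. Reporter activity detected via FRET beta-lactamase substrate, 2 h room-temperature loading.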

[12] = cAMP Responsive Elements (CRE) small molecule antagonists, cell-based qHTS assay (AID 1963591; active = well fitted inhibition curve with a large enough effect in the signal ratio in the repeat runs, not every such curve was filed as active; the % refers to the signal ratio)
In short: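 Antagonist mode: compounds are added alongside the adenylyl cyclase activator NKH477 (0.25 uM final) to CRE-bla HEK293T cells for 3 h. LiveBLAzer FRET substrate, 2 h at room temperature, reports bla expression.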

[13] = target: Beta-2 adrenergic receptor (Homo sapiens) (UniProt P07550); test: Adrenergic beta2 receptor (ADRB2) small molecule antagonists, cell-based qHTS assay (AID 1963592); also: series mostly up to about 92 µM; nearly all actives have a fitted effect of over 50% in size
In short: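 Assay format: CHO-ADRB2 cells, 18-20hr seeding at 37C/5% CO2, then compound plus 1nM isoproterenol agonist mix for 0.5hr RT. Homogeneous time-resolved fluorescence cAMP detection after 1hr, expressed as 665/615 nm ratio.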

[14] = target: Beta-2 adrenergic receptor (Homo sapiens) (UniProt P07550); test: Adrenergic beta2 receptor (ADRB2) small molecule agonists, cell-based qHTS assay (AID 1963593);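 also: CHO cells stably overexpressing human ADRB2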
In short: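 CHO cells stably over-expressing ADRB2 were plated overnight at 37C, then dosed with compounds plus a stimulation mix containing 100uM IBMX and 25uM Ro-20-1724 for 0.5hr at room temperature. cAMP was measured by HTRF competition, 1hr.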

[15] = target: D(2) dopamine receptor (Homo sapiens) (UniProt P14416); test: Dopamine D2 receptor (DRD2) small molecule agonists, cell-based qHTS assay (AID 1963594); also: nearly all actives have a fitted effect of over 35% in size
In short: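 cAMP accumulation in DRD2-HEK293 cells measured by HTRF after 1 h detection; compounds added 10 min before NKH477 (200nM […]) forskolin-analogue stimulation, 30 min at room temperature, with Ro20-1724 present at 0.1 mM final.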

[16] = target: D(2) dopamine receptor (Homo sapiens) (UniProt P14416); test: Dopamine D2 receptor (DRD2) small molecule antagonists, cell-based qHTS assay (AID 1963595; active = well fitted inhibition curve with a large enough effect in the signal ratio in the repeat runs, with a control signal flat; the % refers to the signal ratio; also: potency is read from the fitted curve at half-maximal effect)
In short: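 HEK293 cells stably expressing DRD2 were preincubated with 0.1 mM Ro20-1724, then with compound for 10 min at room temperature. Cells were stimulated with 200 nM NKH477 plus 12 nM quinpirole for 30 min, and cAMP was read by HTRF.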

[17] = target: 5-hydroxytryptamine receptor 2A (Homo sapiens) (UniProt P28223); test: 5-hydroxytryptamine receptor 2A (HTR2A) small molecule antagonists, cell-based qHTS assay (AID 1963586); also: nearly all actives have a fitted effect of over 45% in size; also: potency is read from the fitted curve at half-maximal effect
In short: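 CHO cells stably expressing human HTR2A were plated for 18 h at 37 C, then loaded with calcium dye for 1 h. Compounds were preincubated 5 min at room temperature before DOI (4 nM solution) was added. Kinetic fluorescence was read for 3 min.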

[18] = target: 5-hydroxytryptamine receptor 2A (Homo sapiens) (UniProt P28223); test: 5-hydroxytryptamine receptor 2A (HTR2A) small molecule agonists, cell-based qHTS assay (AID 1963587); also: nearly all actives have a fitted effect of over 30% in size
In short: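 Kinetic calcium-flux fluorescence (2 min, 1 sec intervals) after compound addition in agonist mode. HTR2A-CHO cells were cultured 18 h, then dye-loaded 1 h at 37 C.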

[19] = target: Muscarinic acetylcholine receptor M1 (Homo sapiens) (UniProt P11229); test: Cholinergic receptor muscarinic 1 (CHRM1) small molecule antagonists, cell-based qHTS assay (AID 1963588); also: nearly all actives have a fitted effect of over 40% in size; also: potency is read from the fitted curve at half-maximal effect
In short: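 Compounds were tested at 15 concentrations in three independent runs. Dye-loaded CHRM1-CHO cells were exposed 5 min at room temperature before stimulation by acetylcholine added at 50nM. Intracellular calcium was read kinetically on FDSS for 3 min.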

[20] = target: Muscarinic acetylcholine receptor M1 (Homo sapiens) (UniProt P11229); test: Cholinergic receptor muscarinic 1 (CHRM1) small molecule agonists, cell-based qHTS assay (AID 1963589); also: nearly all actives have a fitted effect of over 35% in size
In short: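 Agonist-mode calcium-flux screen: compounds at 15 concentrations, three independent runs, were pin-transferred onto dye-loaded human CHRM1-CHO cells. Fluorescence was then recorded kinetically every second over minutes.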

D(2) dopamine receptor (Homo sapiens), sequence (P14416 whole entry, looked up): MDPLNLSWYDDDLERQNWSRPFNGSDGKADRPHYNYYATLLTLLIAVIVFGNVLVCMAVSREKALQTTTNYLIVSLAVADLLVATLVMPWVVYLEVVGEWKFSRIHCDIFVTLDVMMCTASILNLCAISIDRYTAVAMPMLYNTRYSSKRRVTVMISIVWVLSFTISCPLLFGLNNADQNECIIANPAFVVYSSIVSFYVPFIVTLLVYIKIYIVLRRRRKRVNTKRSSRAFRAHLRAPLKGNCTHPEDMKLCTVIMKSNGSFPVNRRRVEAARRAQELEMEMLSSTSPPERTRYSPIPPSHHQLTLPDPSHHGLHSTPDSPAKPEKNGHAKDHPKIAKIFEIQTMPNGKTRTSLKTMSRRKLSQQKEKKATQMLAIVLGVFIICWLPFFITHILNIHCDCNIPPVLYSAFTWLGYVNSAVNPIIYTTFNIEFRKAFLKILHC
Beta-2 adrenergic receptor (Homo sapiens), sequence (P07550 whole entry, looked up): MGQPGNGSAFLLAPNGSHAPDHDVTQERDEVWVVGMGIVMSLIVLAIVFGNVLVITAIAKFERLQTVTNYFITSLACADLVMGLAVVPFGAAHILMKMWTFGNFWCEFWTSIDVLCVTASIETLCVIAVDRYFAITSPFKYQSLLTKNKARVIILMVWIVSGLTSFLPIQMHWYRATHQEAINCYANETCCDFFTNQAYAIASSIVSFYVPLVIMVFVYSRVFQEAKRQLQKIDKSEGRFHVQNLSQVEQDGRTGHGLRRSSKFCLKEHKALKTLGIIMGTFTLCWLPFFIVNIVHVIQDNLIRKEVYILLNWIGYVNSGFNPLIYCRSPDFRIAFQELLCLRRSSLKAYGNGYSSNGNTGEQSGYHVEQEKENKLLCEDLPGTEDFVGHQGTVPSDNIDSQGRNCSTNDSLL
KiSS-1 receptor (Homo sapiens), sequence (Q969F8 whole entry, looked up): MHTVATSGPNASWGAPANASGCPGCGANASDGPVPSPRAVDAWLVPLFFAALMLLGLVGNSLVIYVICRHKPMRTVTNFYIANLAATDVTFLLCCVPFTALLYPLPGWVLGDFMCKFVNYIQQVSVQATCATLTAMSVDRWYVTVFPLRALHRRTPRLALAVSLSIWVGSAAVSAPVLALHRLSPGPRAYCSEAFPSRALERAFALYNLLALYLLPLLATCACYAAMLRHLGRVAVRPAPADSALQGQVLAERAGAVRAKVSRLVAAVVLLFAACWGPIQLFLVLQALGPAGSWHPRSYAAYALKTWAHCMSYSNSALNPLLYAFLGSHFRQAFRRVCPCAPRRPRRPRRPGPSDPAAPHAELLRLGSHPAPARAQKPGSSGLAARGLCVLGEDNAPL
Muscarinic acetylcholine receptor M1 (Homo sapiens), sequence (P11229 whole entry, looked up): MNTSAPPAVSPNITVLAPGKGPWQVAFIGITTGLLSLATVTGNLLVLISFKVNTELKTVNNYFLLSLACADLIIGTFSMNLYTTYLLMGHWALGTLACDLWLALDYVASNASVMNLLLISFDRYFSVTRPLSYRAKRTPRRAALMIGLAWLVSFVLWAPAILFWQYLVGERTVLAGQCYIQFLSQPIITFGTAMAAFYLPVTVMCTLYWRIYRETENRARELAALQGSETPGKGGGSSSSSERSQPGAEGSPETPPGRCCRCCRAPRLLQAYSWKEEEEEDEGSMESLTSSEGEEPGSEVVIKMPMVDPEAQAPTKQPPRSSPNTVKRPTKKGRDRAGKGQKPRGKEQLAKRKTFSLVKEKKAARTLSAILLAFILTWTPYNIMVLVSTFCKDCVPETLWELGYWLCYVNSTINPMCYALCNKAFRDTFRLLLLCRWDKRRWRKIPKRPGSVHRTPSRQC
5-hydroxytryptamine receptor 2A (Homo sapiens), sequence (P28223 whole entry, looked up): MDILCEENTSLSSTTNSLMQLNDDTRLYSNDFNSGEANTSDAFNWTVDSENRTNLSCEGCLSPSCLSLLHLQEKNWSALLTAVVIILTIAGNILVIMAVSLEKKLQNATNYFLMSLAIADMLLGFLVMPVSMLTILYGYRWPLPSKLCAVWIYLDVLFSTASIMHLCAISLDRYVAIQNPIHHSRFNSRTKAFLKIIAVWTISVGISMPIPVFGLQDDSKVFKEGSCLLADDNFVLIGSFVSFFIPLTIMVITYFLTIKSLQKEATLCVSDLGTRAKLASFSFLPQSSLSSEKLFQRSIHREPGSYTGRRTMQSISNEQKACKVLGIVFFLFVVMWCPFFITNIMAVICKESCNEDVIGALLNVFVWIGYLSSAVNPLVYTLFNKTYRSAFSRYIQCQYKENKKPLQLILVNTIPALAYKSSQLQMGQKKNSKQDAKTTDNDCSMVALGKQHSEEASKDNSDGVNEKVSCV
Gonadotropin-releasing hormone receptor (Homo sapiens), sequence (P30968 whole entry, looked up): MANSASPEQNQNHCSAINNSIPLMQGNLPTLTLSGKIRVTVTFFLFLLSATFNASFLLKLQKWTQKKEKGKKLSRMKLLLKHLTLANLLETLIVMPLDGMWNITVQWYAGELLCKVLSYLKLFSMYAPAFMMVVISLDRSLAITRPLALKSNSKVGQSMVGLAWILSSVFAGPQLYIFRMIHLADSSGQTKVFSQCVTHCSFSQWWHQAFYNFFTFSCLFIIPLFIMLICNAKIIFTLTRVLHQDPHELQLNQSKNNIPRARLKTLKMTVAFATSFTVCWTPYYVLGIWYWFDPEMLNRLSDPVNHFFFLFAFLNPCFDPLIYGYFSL

Compound	Potency [1]	Potency [2]	Potency [3]	Potency [4]	Potency [5]	Potency [6]	Potency [7]	Potency [8]	Potency [9]	Potency [10]	Potency [11]	Potency [12]	Potency [13]	Potency [14]	Potency [15]	Potency [16]	Potency [17]	Potency [18]	Potency [19]	Potency [20]
C[N+](C)(C)CCOC(N)=O	inactive	inactive	2.39 µM (active)	inactive	inactive	inactive	inactive	inactive	inactive	inactive	inactive	inactive	inactive	inactive	inactive	–	–	–	–	–
CC1(C)O[C@@H]2C[C@H]3[C@@H]4CCC5=CC(=O)CC[C@]5(C)[C@@]4(F)[C@@H](O)C[C@]3(C)[C@]2(C(=O)CCl)O1	inactive	inactive	inactive	inactive	inactive	inactive	inactive	inactive	inactive	inactive	inactive	–	inactive	inactive	inactive	inactive	–	–	–	–
Cc1ccc(C(=O)C(C)CN2CCCCC2)cc1 (centres undefined)	inactive	inactive	inactive	inactive	inactive	inactive	inactive	inactive	inactive	inactive	–	inactive	inactive	–	inactive	–	–	–	–	–
CCN(Cc1ccccc1)c1ccccc1	inactive	inactive	inactive	inactive	inactive	inactive	inactive	inactive	–	inactive	inactive	inactive	inactive	–	–	inactive	inactive	inactive	inactive	inactive
CN(C)CCOC(c1ccccc1)c1ccc(Br)cc1 (centres undefined)	inactive	inactive	inactive	inactive	inactive	inactive	inactive	inactive	–	inactive	inactive	inactive	inactive	inactive	inactive	inactive	6.5 µM (active)	inactive	3.65 µM (active)	inactive
COC(=O)CSc1cc(N=c2sc(=O)n3n2CCCC3)c(F)cc1Cl	inactive	inactive	inactive	inactive	inactive	inactive	inactive	inactive	inactive	–	–	–	inactive	–	–	–	inactive	inactive	inactive	inactive
O=C1NC2CCCCN2C12CCN(CCCN1c3ccccc3CCc3ccc(Cl)cc31)CC2 (centres undefined)	29.8 µM (active)	inactive	inactive	inactive	inactive	inactive	inactive	inactive	inactive	–	–	–	–	inactive	inactive	0.335 µM (active)	0.0365 µM (active)	inactive	1.3 µM (active)	–
CCN(Cc1cccnc1)C(=O)c1cccc(Cl)c1[C@]1(C)C(=O)N(Cc2ccc(OC)cc2OC)c2ccc(Cl)cc21	inactive	inactive	inactive	inactive	inactive	inactive	inactive	inactive	–	–	–	–	–	–	inactive	–	inactive	inactive	inactive	inactive
NCc1ccccc1	inactive	inactive	inactive	inactive	inactive	inactive	inactive	inactive	inactive	–	inactive	inactive	inactive	–	inactive	–	inactive	inactive	inactive	inactive
Cc1cc2cc3c(C)cc(=O)oc3c(C)c2o1	inactive	inactive	inactive	inactive	inactive	inactive	inactive	inactive	inactive	inactive	inactive	inactive	inactive	–	inactive	inactive	–	–	–	–
O=[N+]([O-])c1cc[n+]([O-])cc1	inactive	61.1 µM (active)	inactive	inactive	inactive	inactive	inactive	inactive	–	inactive	inactive	inactive	inactive	inactive	inactive	inactive	inactive	inactive	inactive	inactive
CC1=CC(C)C(C=O)C(C)C1 (centres undefined)	inactive	inactive	inactive	inactive	inactive	inactive	inactive	inactive	–	inactive	inactive	inactive	inactive	inactive	inactive	inactive	inactive	inactive	inactive	inactive
CC(=O)OCCC(C)CC(C)(C)C (centres undefined)	inactive	inactive	inactive	inactive	inactive	inactive	inactive	inactive	–	–	inactive	inactive	–	inactive	–	inactive	inactive	inactive	inactive	–
CCCCC/C=C\C/C=C\CCCCCCCC(=O)NC(C)c1ccccc1 (centres undefined)	inactive	inactive	inactive	inactive	inactive	inactive	inactive	inactive	inactive	–	–	–	inactive	inactive	inactive	inactive	inactive	inactive	inactive	inactive
COc1ccc(S(=O)(=O)Nc2nnc(CC(C)C)s2)cc1	inactive	inactive	inactive	inactive	inactive	inactive	inactive	inactive	inactive	–	inactive	inactive	inactive	inactive	inactive	inactive	–	inactive	inactive	inactive
CC(=O)/C=C/C=C1/C2CCC(C2)C1(C)C (centres undefined)	inactive	inactive	inactive	inactive	inactive	inactive	inactive	inactive	–	inactive	inactive	inactive	inactive	inactive	inactive	inactive	inactive	inactive	inactive	–

— PubChem BioAssay (Tox21)
